Measurements as given in PubChem BioAssay (NCATS).
Inconclusive results are not listed. Unmarked numbers belong to inactive results. Active and inactive are the calls of the source. Calls follow the shape of the dose curve; as a rule, active = well fitted cell-killing curve with a large enough effect; inconclusive = small, poorly fitted or top-dose-only effect, or effect the other way; inactive = no such curve, though single readings can be large or run the other way.
Also: nearly all actives have a fitted effect of over 35% in size.
Potency is read from the fitted curve at half-maximal effect.

Test: Quantitative High-Throughput drug screen in 47 multiple myeloma cell lines against the NCATS MIPE library collection: MM1R_ATCC cell viability assay (AID 1918981)
Settings: MM1R multiple myeloma cells, CellTiter-Glo viability, 48 h; series mostly up to 45.8 µM; viability (% of control): at the top concentration
Method in brief: (§1)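 Viability after 48 h drug exposure was measured as ATP-dependent luminescence. Cells, 500 per well, sat at 37 °C under 5% CO2; DMSO wells set 100%, media-only wells 0%.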
For `Cc1nc(-c2ccc(-c3ccc(C(=O)N4CCc5cc6c(cc54)C4(CCN(C)CC4)CO6)cc3)c(C)c2)no1`, the “viability (% of control)” value was 133%.
With `CC(C)N[C@@H]1CCn2c(=O)[nH]c3cccc(c32)[C@@H]1O` the Potency was 6.62 µM (active).
With `N=c1c2c(-c3ccccc3)c(-c3ccccc3)n(Cc3ccccc3)c2ncn1C1CCC(O)CC1` (stereo not given) the Potency was 18.7 µM (active).
In the case of `Cc1ccccc1-n1c(Cn2ncc3c(N)ncnc32)nc2cccc(C)c2c1=O`, the Potency is reported as 16.6 µM (active).
With `CCOC(=O)c1cncn1[C@H](C)c1ccccc1` the “viability (% of control)” value was 114%.
In the case of `O=C(N[C@H]1CN2CCC1CC2)c1ccc(Cl)cc1`, the “viability (% of control)” value is reported as 122%.
With `CCNC(=O)CC1N=C(c2ccc(Cl)cc2)c2cc(OC)ccc2-n2c(C)nnc21` (stereo not given) the Potency was 14.8 µM (active).
With `N#C[C@H](O[C@@H]1O[C@H](CO[C@@H]2O[C@H](CO)[C@H](O)[C@H](O)[C@H]2O)[C@H](O)[C@H](O)[C@H]1O)c1ccccc1` the Potency was 29.6 µM (active).
For `CC1=NN=C(c2ccc(N)cc2)c2cc3c(cc2C1)OCO3`, the “viability (% of control)” value was 104%.
In the case of `CCN1C[C@]2(OC(=O)c3ccccc3NC(C)=O)CC[C@H](OC)[C@@]34[C@H]5CC6[C@@H](OC)C[C@](O)(C(C[C@@H]23)[C@@H]14)[C@@]5(O)[C@@H]6OC`, the “viability (% of control)” value is reported as 107%.
For `CC1(N2CCC(n3c([C@@H]4CCCNC4)nc4ccccc43)CC2)CCCCCCC1`, the Potency was 14.8 µM (active).
For `O=[N+]([O-])c1ncc[nH]1`, the “viability (% of control)” value was 122%.
In the case of `CN[C@@H]1Cc2cccc3[nH]c(=O)n(c23)C1`, the “viability (% of control)” value is reported as 92.6%.
In the case of `CC(C)(C)c1cc(C=C(C#N)C#N)cc(Br)c1O`, the Potency is reported as 23.5 µM (active).
In the case of `CCOP(=O)(OCC)C(C)NC(=O)N(CCCl)N=O` (stereo not given), the “viability (% of control)” value is reported as 122%.
With `CC(O)=C(C#N)C(=O)Nc1cc(Br)ccc1Br` the Potency was 20.9 µM (active).
For `CC(N[C@H]1C[C@H]1c1ccccc1)c1ccc2c(c1)OCCO2` (stereo not given in full), the “viability (% of control)” value was 124%.
With `COC[C@H]1OC(=O)c2coc3c2[C@@]1(C)C1=C(C3=O)[C@@H]2CC[C@H](O)[C@@]2(C)C[C@@H]1OC(C)=O` the Potency was 0.332 µM (active).
With `O=C(Nc1ccncc1)C(=O)c1cn(Cc2ccc(Cl)cc2)c2ccccc12` the Potency was 0.187 µM (active).

Test: Quantitative High-Throughput drug screen in 47 multiple myeloma cell lines against the NCATS MIPE library collection: LP1_DSMZ cell viability assay (AID 1918982)
Settings: LP1 myeloma viability, CellTiter-Glo ATP luminescence, 48 h; series mostly up to 45.8 µM; viability (% of control): at the top concentration
Method in brief: as §1
In the case of `N=c1c2c(-c3ccccc3)c(-c3ccccc3)n(Cc3ccccc3)c2ncn1C1CCC(O)CC1` (stereo not given), the Potency is reported as 23.5 µM (active).
With `CSCC[C@@H](NC(=O)[C@@H](Cc1ccccc1)NC(=O)CNC(=O)CNC(=O)[C@@H](N)Cc1ccc(O)cc1)C(=O)O` the “viability (% of control)” value was 104%.
With `Cc1c(N)nc([C@H](CC(N)=O)NC[C@@H](N)C(N)=O)nc1C(=O)N[C@H](C(=O)N[C@@H](C)[C@H](O)[C@@H](C)C(=O)N[C@@H](C(=O)NCCc1nc(-c2nc(C(=O)NCCC[S+](C)C)cs2)cs1)[C@@H](C)O)C(O[C@H]1O[C@H](CO)[C@H](O)[C@@H](O)[C@@H]1O[C@H]1O[C@H](CO)[C@@H](O)[C@H](OC(N)=O)[C@H]1O)c1cnc[nH]1` (stereo not given in full) the “viability (% of control)” value was 92.6%.
In the case of `CCOC(=O)c1cncn1[C@H](C)c1ccccc1`, the “viability (% of control)” value is reported as 112%.
For `O=C(N[C@H]1CN2CCC1CC2)c1ccc(Cl)cc1`, the “viability (% of control)” value was 102%.
In the case of `C=C1C[C@H]2[C@H]3CCC(=O)[C@@]3(C)CC[C@@H]2[C@@]2(C)C=CC(=O)C=C12`, the “viability (% of control)” value is reported as 90.9%.
With `C[C@](O)(COc1ccc(C#N)cc1)C(=O)Nc1ccc(C#N)c(C(F)(F)F)c1` the “viability (% of control)” value was 74.9%.

Test: Quantitative High-Throughput drug screen in 47 multiple myeloma cell lines against the NCATS MIPE library collection: KMS28PE_JCRB cell viability assay (AID 1918983)
Settings: KMS28PE multiple myeloma viability, CellTiter-Glo ATP, 48 h; series mostly up to 45.8 µM; viability, % of DMSO control: at the top concentration
Method in brief: as §1
With `O=C1C=CC[C@@H]2[C@H]3CCCN4CCC[C@@H](CN12)[C@@H]34` the Potency was 16.6 µM (active).
For `COc1ccc2c(c1)CN(C)CC2c1ccc(Cl)c(Cl)c1` (stereo not given), the Potency was 18.7 µM (active).
For `CC(C)N[C@@H]1CCn2c(=O)[nH]c3cccc(c32)[C@@H]1O`, the Potency was 20.9 µM (active).
In the case of `N=c1c2c(-c3ccccc3)c(-c3ccccc3)n(Cc3ccccc3)c2ncn1C1CCC(O)CC1` (stereo not given), the Potency is reported as 11.8 µM (active).
For `CSCC[C@@H](NC(=O)[C@@H](Cc1ccccc1)NC(=O)CNC(=O)CNC(=O)[C@@H](N)Cc1ccc(O)cc1)C(=O)O`, the “viability, % of DMSO control” value was 135%.
For `Cc1c(N)nc([C@H](CC(N)=O)NC[C@@H](N)C(N)=O)nc1C(=O)N[C@H](C(=O)N[C@@H](C)[C@H](O)[C@@H](C)C(=O)N[C@@H](C(=O)NCCc1nc(-c2nc(C(=O)NCCC[S+](C)C)cs2)cs1)[C@@H](C)O)C(O[C@H]1O[C@H](CO)[C@H](O)[C@@H](O)[C@@H]1O[C@H]1O[C@H](CO)[C@@H](O)[C@H](OC(N)=O)[C@H]1O)c1cnc[nH]1` (stereo not given in full), the “viability, % of DMSO control” value was 107%.
With `C[C@]12CC[C@H]3[C@@H](CCC4=CC(=O)CC[C@@]43C)[C@H]1CC[C@H]2OC(=O)CCC1CCCC1` the “viability, % of DMSO control” value was 134%.
With `Cc1ccccc1-n1c(Cn2ncc3c(N)ncnc32)nc2cccc(C)c2c1=O` the Potency was 9.35 µM (active).
In the case of `O=C(N[C@H]1CN2CCC1CC2)c1ccc(Cl)cc1`, the “viability, % of DMSO control” value is reported as 116%.
With `CC[C@H]1C=CC=CC[C@@H](C)[C@H](O)[C@@](C)(O)C(=O)[C@@H](C)[C@H](O)[C@@H](C)C(=O)[C@@H](C)[C@H](O)[C@@H](C)C=CC(=O)O[C@@H]2[C@@H](C)[C@H](CC1)O[C@]1(CC[C@H](C)[C@H](C[C@@H](C)O)O1)[C@H]2C` the Potency was 20.9 µM (active).
For `CCNC(=O)CC1N=C(c2ccc(Cl)cc2)c2cc(OC)ccc2-n2c(C)nnc21` (stereo not given), the Potency was 20.9 µM (active).
With `N#C[C@H](O[C@@H]1O[C@H](CO[C@@H]2O[C@H](CO)[C@H](O)[C@H](O)[C@H]2O)[C@H](O)[C@H](O)[C@H]1O)c1ccccc1` the Potency was 23.5 µM (active).
With `Cc1c(C(=O)c2cccc3ccccc23)c2cccc3c2n1[C@H](CN1CCOCC1)CO3` the Potency was 26.4 µM (active).
For `CCN1C[C@]2(OC(=O)c3ccccc3NC(C)=O)CC[C@H](OC)[C@@]34[C@H]5CC6[C@@H](OC)C[C@](O)(C(C[C@@H]23)[C@@H]14)[C@@]5(O)[C@@H]6OC`, the “viability, % of DMSO control” value was 135%.
With `CC1(N2CCC(n3c([C@@H]4CCCNC4)nc4ccccc43)CC2)CCCCCCC1` the “viability, % of DMSO control” value was 87.1%.
For `O=[N+]([O-])c1ncc[nH]1`, the Potency was 0.105 µM (active).
For `CN[C@@H]1Cc2cccc3[nH]c(=O)n(c23)C1`, the “viability, % of DMSO control” value was 102%.
In the case of `CC(C)(C)c1cc(C=C(C#N)C#N)cc(Br)c1O`, the Potency is reported as 23.5 µM (active).
For `CCCN1CCO[C@@H]2c3cc(O)ccc3OC[C@@H]21`, the “viability, % of DMSO control” value was 119%.
For `CCOP(=O)(OCC)C(C)NC(=O)N(CCCl)N=O` (stereo not given), the “viability, % of DMSO control” value was 129%.
With `CC(O)=C(C#N)C(=O)Nc1cc(Br)ccc1Br` the Potency was 14.8 µM (active).
With `CC(N[C@H]1C[C@H]1c1ccccc1)c1ccc2c(c1)OCCO2` (stereo not given in full) the Potency was 0.469 µM (active).
In the case of `COC[C@H]1OC(=O)c2coc3c2[C@@]1(C)C1=C(C3=O)[C@@H]2CC[C@H](O)[C@@]2(C)C[C@@H]1OC(C)=O`, the Potency is reported as 1.32 µM (active).
For `O=C(NCC1CCOCC1)c1cnc(Nc2ccc(Cl)cc2Cl)nc1C(F)(F)F`, the “viability, % of DMSO control” value was 101%.
